From PubChem BioAssay AID1347075 (National Center for Advancing Translational Sciences (NCATS), 2019)
The whole screen tested about 400,000 compounds, of which about 5,500 (1.4%) were called active. Inconclusive results (about 9%) are left out. What follows is part of a selection rich in actives, with near analogues and random picks from the rest. Values without a mark were called inactive. Calls come from the whole dose curve; as a rule, active = well fitted cell-killing curve with a large enough effect; inconclusive = small, poorly fitted or top-dose-only effect, or effect the other way; inactive = flat fitted curve, though single readings scatter.

assay: qHTS assay for MDR1-selective chemotherapeutics: Primary screen using the parental adenocarcinoma cell KB-3-1; conditions: KB-3-1 viability, CellTiter-Glo ATP luminescence, 72 h; series mostly up to 46.1 µM; activity change, negative = cytotoxic: at the top concentration; note: nearly all actives have a fitted effect of over 60% in size
Method in brief: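 Luminescent ATP read-out (CellTiter-Glo) measures survival of drug-naive KB-3-1 cells after 72 h compound exposure at 37 °C. Titration series was screened from lowest to highest concentration, with DMSO vehicle plates as background controls.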
% is set by controls: 0 for no effect and ±100 for the full control effect; potency is the fitted concentration of half-maximal effect.

| Compound | activity change, negative = cytotoxic [%] | Potency |
| --- | --- | --- |
| O=[N+]([O-])c1ccc(S(=O)(=O)N2CCN(c3nc(-c4ccccc4)nc4ccccc34)CC2)cc1 | 29.8 | – |
| COc1ccc(C)cc1N(CC(=O)N1CCC(C)CC1)S(=O)(=O)c1ccc(C)cc1 | – | inactive |
| CCc1cnc2c(c1SCC(=O)c1ccccc1)c(=O)n(C)c(=O)n2C | 9.68 | – |
| O=C(c1cccc(Cl)c1)N1CCN(CCc2ccncc2)CC1 | -4.29 | – |
| COc1ccc2sc(-c3ccc(S(C)(=O)=O)cc3)c(C#Cc3cncn3C)c2c1 | -2.75 | – |
| Cn1cc([N+](=O)[O-])c(C(=O)Nc2ccc3c(c2)OCCO3)n1 | -20.5 | – |
| O=C(Nc1cc(-c2nc3ccccc3o2)ccc1Cl)c1cc([N+](=O)[O-])ccc1N1CCOCC1 | -0.615 | – |
| COc1ccc(NC(C)=O)cc1NC(=O)CN1CCN(c2ccc(F)cc2)CC1 | 1.07 | – |
| CCN(CC)S(=O)(=O)c1ccc(N(C)CCc2ccc(OC)c(OC)c2)nc1 | -18.5 | – |
| Cc1cccc(C)c1NC(=O)CCS(=O)(=O)c1cccc2nsnc12 | 19.3 | – |
| CSc1nn(Cc2cccc(C)c2)c(N)c1S(=O)(=O)c1ccccc1 | -14.3 | – |
| CCOc1ccc(-c2cc3c(=O)n(CC(=O)NCc4ccc(OC)cc4)ccn3n2)cc1 | 0.871 | – |
| COC(=O)c1cc(OCC(=O)NC2CCCc3ccccc32)cc(C(=O)OC)c1 (centres undefined) | 5.25 | – |
| Cc1cccc(NC(=O)c2ccc([N+](=O)[O-])o2)c1 | – | 9.2 µM (active) |
| COc1ccc2c(c1OC)C(=O)OC2Nc1nc(-c2ccccc2)cs1 (centres undefined) | – | 3.66 µM (active) |
| Cc1ccc2c(c1)-c1c(cnn1CC(=O)Nc1ccccc1C#N)CO2 | -1.57 | – |
| COC(=O)CC1Oc2ccccc2-n2cc(-c3ccccc3)nc21 (centres undefined) | -0.952 | – |
| CCCCn1c(CNC(=O)C23CC4CC(CC(C4)C2)C3)nnc1SCC(=O)Nc1ccc(C)cc1 | -2.31 | – |
| CCc1nn(-c2cc(Oc3cccc4ccccc34)nc(-c3ccccc3)n2)c(N)c1C#N | – | 5.8 µM (active) |
| COC(=O)C(C)Oc1ccc2c(-c3cccc([N+](=O)[O-])c3)cc(=O)oc2c1 (centres undefined) | -5.69 | – |
| Cc1ccc(N2CCN(C(=O)CCc3c(C)nc4c(c3C)c(=O)n(C)c(=O)n4C)CC2)c(C)c1 | 11.6 | – |
| Cc1ccc(C)c(N2CCN(C(=O)Cn3ncc4c(=O)oc5ccc(C)cc5c43)CC2)c1 | 6.18 | – |
| COc1ccccc1NC(=O)C1=C(C)Nc2nc(SCC(=O)c3ccc(C)cc3)nn2C1c1ccccc1C (centres undefined) | 19.5 | – |
| CCCc1nc2scc(-c3ccc(C)cc3)c2c(=O)n1N | -2.91 | – |
| OCc1cnc(SCc2ccc(F)cc2)n1Cc1ccc(F)cc1 | -6.67 | – |

| Compound | activity change, negative = cytotoxic [%] | Potency |
| --- | --- | --- |
| COc1cccc(-c2cnc3c(NC(C)=O)cc(-c4cc(F)ccc4OC)cn23)c1 | – | 16.4 µM (active) |
| Fc1ccc(-c2csc(-c3ccc(C4SCCS4)cc3)n2)cc1F | 2.11 | – |
| CCN(CC)CCNC(=O)c1ccc(NS(=O)(=O)c2ccc3c(c2)OCCO3)cc1 | 2.07 | – |
| Cc1cccc(-n2ccnc2SCC(=O)Nc2cc(C(F)(F)F)ccc2Cl)c1 | -13 | – |
| CCCn1ccc2c(OCC(=O)NCc3ccc(F)cc3)cccc2c1=O | 2.13 | – |
| Cc1ccc2nc(CNC(=O)c3ccccc3)[nH]c2c1 | 2.91 | – |
| Cc1[nH]n(-c2cccc(Cl)c2)c(=O)c1/C=N/n1c(C)nc2ccccc2c1=O | – | 10.3 µM (active) |
| COc1ccccc1CNC(=O)CS(=O)(=O)c1cccc2nsnc12 | -7.34 | – |
| CN(C)c1ccc(/C=N\Nc2ccc([N+](=O)[O-])cc2[N+](=O)[O-])cc1Cl | 7.3 | – |
| COc1cc(OC)cc(C(=O)NCCc2csc3nc(-c4ccccc4F)nn23)c1 | -3.67 | – |
| Cc1ccc(-c2nc(CS(=O)(=O)CC(=O)NCc3ccccc3Cl)c(C)o2)cc1 | 16.7 | – |
| O=C(c1ccc(Oc2ccc(Cl)cc2)c([N+](=O)[O-])c1)N1CCCC1 | -4.08 | – |
| CC(=O)Nc1ccc(NC(=O)CSc2nnc3c4cc(Br)ccc4n(C)c3n2)cc1 | -6.4 | – |
| CCOc1ccccc1CNC(=O)C1CCCN(S(=O)(=O)c2ccc3c(ccn3C)c2)C1 (centres undefined) | -11.1 | – |
| CC(C)Oc1cccc(-c2cnc(N3CCC(C(N)=O)CC3)s2)c1 | 16.4 | – |
| C=CCn1nc(C(=O)OCC)cc1-c1sc(NC(=O)c2ccccc2)nc1C | 8.61 | – |
| COc1ccc(N2CCN(C(=O)C3CCCN(C(=O)c4cc5sccc5n4C)C3)CC2)cc1 (centres undefined) | -12.9 | – |
| O=C(Nc1ccon1)c1nc[nH]c1C(=O)NCc1ccccc1 | – | 5.8 µM (active) |
| O=C(CSc1cn(CC(=O)N2CCOCC2)c2ccccc12)Nc1ccccc1 | 6.27 | – |
| CCCCOC(=O)CSc1ncnc2sc3c(c12)CCC(C)C3 (centres undefined) | -2.69 | – |
| CCc1cc2c(N3CCN(c4nnc(CC)s4)CC3)ncnc2s1 | – | 9.2 µM (active) |
| NC(=O)Nc1ccc(C(=O)OCC(=O)NC2CCCc3ccccc32)cc1 (centres undefined) | 3.73 | – |
| Cc1cccc(CSc2nc3ccncc3n2Cc2ccc(C(=O)O)cc2)c1 | 2.92 | – |
| O=S1(=O)N=C(Oc2cccc(Br)c2)c2ccccc21 | 0 | – |
| CN(Cc1ccccc1)S(=O)(=O)c1ccc(F)c(C(=O)Nc2cccc(Cl)c2Cl)c1 | 6.97 | – |

| Compound | activity change, negative = cytotoxic [%] | Potency |
| --- | --- | --- |
| CCCOc1ccc(C(=O)C(CCC(CNCC)C(=O)c2ccc(OCCC)cc2)CNCC)cc1 (centres undefined) | – | 5.17 µM (active) |
| COc1ccccc1NC(=O)c1cc(N2C(=O)C3C4CCC(C4)C3C2=O)ccc1Cl (centres undefined) | 26.6 | – |
| COc1ccc(OC)c(C(c2nnnn2C(C)(C)C)N2CCc3ccccc3C2)c1 (centres undefined) | – | 23.1 µM (active) |
| O=C1O/C(=C\c2ccc(O)cc2)C(O)=C1c1ccc(O)cc1 | 7.22 | – |
| O=C(NCCC1CCCCN1S(=O)(=O)c1cccs1)C(=O)Nc1ccc(F)cc1F (centres undefined) | – | 23.1 µM (active) |
| CCCCNC(=O)c1cc(-c2ccc(Cl)c(Cl)c2)on1 | 13.5 | – |
| Cc1cccc(NC(=O)CCn2c(=O)oc3ccccc32)c1 | -9.78 | – |
| CCCOc1ccc(NC(=O)CC2C(=O)N(C)C(=S)N2Cc2ccc3c(c2)OCO3)cc1 (centres undefined) | – | 18.4 µM (active) |
| N#Cc1ccc[n+](CC(=O)c2ccc(F)cc2)c1 | 11 | – |
| COc1cc(C=C(OC(C)=O)c2ccc3c(c2)OCO3)cc(OC)c1OC | 3.24 | – |
| Cc1cc(C)nc(NS(=O)(=O)c2ccc(NC(=O)c3cc(=O)c4ccc(C)c(C)c4o3)cc2)n1 | -0.0966 | – |
| Cn1c(-c2ccc(C(=O)c3ccccc3)s2)nc2ccccc21 | -3.28 | – |
| CCn1c(/C=C/c2ccc([N+](=O)[O-])o2)nc2ccccc2c1=O | – | 3.26 µM (active) |
| COc1ccc(CNC(=O)CSc2nc3ccccc3nc2Cc2ccccc2)cc1 | 5.2 | – |
| COc1ccc(-c2cc(-c3nc(-c4cc(OC)c(OC)c(OC)c4)no3)[nH]n2)c(OC)c1 | -12.8 | – |
| Cc1ccc(C)c(S(=O)(=O)c2nnn3c2nc(N2CCOCC2)c2sccc23)c1 | -0.269 | – |
| Cc1ccccc1NC(=O)c1ccc(COc2ccc3c(C)cc(=O)oc3c2)cc1 | 4.61 | – |
| CCOC(=O)c1cc(-c2sc(NC(=O)c3ccccc3)nc2C)n(Cc2ccccc2)n1 | – | 23.1 µM (active) |
| COc1ccc(Cn2c(=O)oc3ccccc32)cc1 | -5.14 | – |
| C=C1C=C(C(F)F)n2ncc(C(=O)NCCc3ccccc3OC)c2N1 | 0 | – |
| Cn1c(C(=O)N2CCC(C(=O)N3CCN(c4ccccc4)CC3)CC2)cc2sccc21 | -16.4 | – |
| CCCc1c(-c2ccccc2F)ncn1Cc1ccccc1OC | – | 20.6 µM (active) |
| CC[C@H]1CN2CCc3cc(OC)c(OC)cc3[C@@H]2C[C@@H]1C[C@H]1NCCc2cc(OC)c(OC)cc21 | – | 0.259 µM (active) |
| Cc1ccccc1NC(=O)Cn1cc(C(=O)c2cccs2)c2ccccc21 | -2.3 | – |
| COc1ccccc1-n1c(-c2ccc(C)cc2)cn2c3c(=O)n(C)c(=O)n(C)c3nc12 | 16.8 | – |

| Compound | activity change, negative = cytotoxic [%] | Potency |
| --- | --- | --- |
| COc1ccc(-c2ccc(=O)n(CC(=O)Nc3ccc(Br)cc3F)n2)cc1 | 3.64 | – |
| CCCN1CCc2nc(N3CCN(C)CC3)ncc2C1 | 0.109 | – |
| CCc1cccc(C)c1NS(=O)(=O)c1ccc(-c2cc(C)no2)s1 | – | 1.16 µM (active) |
| COc1ccccc1NC(=O)C1=C(C)Nc2nc3ccccc3n2C1c1cccs1 (centres undefined) | – | 3.26 µM (active) |
| Cc1oc2ncnc(N3CCCCC3)c2c1C(=O)N1CCN(c2cccc(Cl)c2)CC1 | -8.44 | – |
| CCCCC(=O)NC(c1ccc(OC)c(OC)c1)c1ccc2cccnc2c1O (centres undefined) | – | 5.8 µM (active) |
| NNC(=O)C1CCCn2c1nc1sc3c(c1c2=O)CCCC3 (centres undefined) | 0.859 | – |
| CC(C)c1ccc(NC(=O)c2ccc3c(O)c(S(=O)(=O)c4ccccc4)c(=O)[nH]c3c2)cc1 | 5.99 | – |
| O=c1c2ccccc2n(Cc2cccc(Cl)c2)c(=O)n1Cc1ccccc1 | -13.5 | – |
| COc1ccc(-c2c(C)nn3c(N4CCC(C(=O)NCCC(C)C)CC4)cc(C)nc23)cc1OC | -6.48 | – |
| COc1ccc(NC(=O)c2cnc(Nc3ccc(C)c(Cl)c3)c3ccccc23)cc1OC | 13.9 | – |
| CCOC(=O)c1ccc(NC(=O)CCS(=O)(=O)c2ccc3c(c2)oc(=O)n3C)cc1 | 22.5 | – |
| NS(=O)(=O)c1ccc(NC(=O)C(=O)Nc2ccc3nc4n(c(=O)c3c2)CCCCC4)cc1 | 0.279 | – |
| O=C(c1cnn2c1NC(=C1CC1)C=C2C(F)F)N1CCc2ccccc2C1 | 0 | – |
| CCOC(=O)c1c(NC(=O)CSc2cn(CCNC(=O)c3cccc(C(F)(F)F)c3)c3ccccc23)sc2c1CCC2 | 9.88 | – |
| Nc1ccc(C(=O)N2CCN(S(=O)(=O)c3ccc(Cl)cc3)CC2)cc1[N+](=O)[O-] | -16.3 | – |
| Cc1cc(=O)oc2cc(OCC3CC(c4ccccc4Cl)=NO3)ccc12 (centres undefined) | – | 1.3 µM (active) |
| Cc1cc(/C=C2/SC(=O)N(CC(=O)OC(C)C)C2=O)c(C)n1C | -8.03 | – |
| COc1ccc(Cn2c(=O)sc3ccccc32)cc1OC | – | 14.6 µM (active) |
| COc1ccc(CCNc2ncnc3onc(-c4ccc(Cl)cc4)c23)c(OC)c1 | -5.86 | – |
| CSc1ccc(CCNC(=O)c2ccc3c(c2)nc2n3CCOC2)cc1 | -7.69 | – |
| CCCn1nnc2sc3c(c2c1=O)CCC(C)C3 (centres undefined) | -4.79 | – |
| Cc1ccc(NC(=O)COC(=O)C2CC2)cc1S(=O)(=O)N1CCOCC1 | 12.9 | – |
| COc1ccc(-c2nc3ccccc3o2)cc1NC(=O)c1cc([N+](=O)[O-])ccc1N1CCOCC1 | 4.59 | – |
